The source of these data is PubChem BioAssay (NCI).

Structures are written as SMILES. This is part of a sample that, as a whole, favours compounds with a hit. Of some 83,000 tested, about 20% had one in any assay.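 Single-dose data. Exposure time 48 hours. Values below 10 considered active.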 A number with no mark means an inactive call. The source made the active and inactive calls.

Some test systems named below: NCI-H23 lung; NCI-H226 lung; NCI-H460 lung; HOP-92 NSCLC; A549/ATCC NSCLC; 786-0 renal; COLO 205 colon; NCI-H522 lung.
Assay in all cases: NCI-60 one-dose screen, 48 h (100 = growth as untreated, 0 = no growth, -100 = all killed)
Common to all, as to conditions: 10 µM

Consider `O=C1C=C(Nc2cccc(Br)c2)c2ccccc2C1=O`, for which the growth in the experiment with NCI-H23 lung was 41.1%; with NCI-H226 lung it was 91.3%; with NCI-H460 lung, 12.7%; with HOP-92 NSCLC, 39.1%; in the experiment with A549/ATCC NSCLC, 16.7%; in the experiment on 786-0 renal it was 60.2%. Moreover, the growth with COLO 205 colon was 104%.
With `Nc1nc(Cl)nc2c1ncn2C1O[C@H](CO)[C@@H](O)[C@@H]1F` (some centres undefined), the growth was -9.12% (active) with NCI-H23 lung; 2.75% (active) with NCI-H226 lung; 3.27% (active) in the experiment on NCI-H460 lung; 38.4% in the experiment with HOP-92 NSCLC; 23.4% with A549/ATCC NSCLC; -34.1% (active) in the experiment with 786-0 renal. In addition, in the experiment with COLO 205 colon, the growth was 37.6%.
As to `CC(=O)O[C@@]12CO[C@@H]1C[C@H](O)[C@@]1(C)C(=O)[C@H](O)C3=C(C)[C@@H](OC(=O)[C@H](O)[C@@H](NC(=O)OC(C)(C)C)c4ccccc4)C[C@@](O)([C@@H](OC(=O)c4ccccc4)C12)C3(C)C` (some centres undefined), the growth in the experiment with NCI-H23 lung is 31.8%; in the experiment with NCI-H226 lung, 61.5%; in the experiment on NCI-H460 lung, 12.1%; with HOP-92 NSCLC, 56.3%; in the experiment on A549/ATCC NSCLC, 38.8%; in the experiment on 786-0 renal, 54%. In addition, the growth in the experiment on COLO 205 colon was 0.921% (active).
As to `CC(C)Cc1ccc([C@H](C)C(=O)O)cc1`, the growth is 105% in the experiment on NCI-H23 lung; 112% with NCI-H226 lung; 106% with NCI-H460 lung; 79% in the experiment with HOP-92 NSCLC; 102% in the experiment on A549/ATCC NSCLC; 106% in the experiment with 786-0 renal. Besides, in the experiment on COLO 205 colon, the growth is 113%.
On to `COc1cc(N)c2ncccc2c1SC`, for which the growth with NCI-H23 lung is 93.6%; in the experiment on NCI-H226 lung, 106%; in the experiment on NCI-H460 lung, 105%; in the experiment on HOP-92 NSCLC it was 94.6%; in the experiment with A549/ATCC NSCLC, 99.5%; with 786-0 renal, 116%. In addition, the growth in the experiment on COLO 205 colon was 100%.
For `Nc1ccccc1NC(=O)c1ccc(CCCC(=O)Nc2ccc(C3CC3N)cc2)cc1` (centres undefined), the growth in the experiment on NCI-H23 lung was 37.2%; in the experiment on NCI-H226 lung, 27.5%; with NCI-H460 lung, 40.4%; in the experiment with NCI-H522 lung, -34.4% (active); in the experiment on A549/ATCC NSCLC it was 34.8%; with 786-0 renal it was 38.8%. The growth in the experiment on COLO 205 colon is -5.7% (active).
Consider `COc1ccc(-c2cc(-c3cc(OC)ccc3OC)nc(N)c2C#N)cc1`, for which the growth in the experiment on NCI-H23 lung is 68.8%; with NCI-H226 lung it was 63.7%; with NCI-H460 lung, 52.5%; in the experiment on NCI-H522 lung, 23.6%; with A549/ATCC NSCLC, 62.6%; with 786-0 renal it was 66.2%. For the same molecule, the growth in the experiment with COLO 205 colon is 57.1%.
Consider `CCCc1nc(C(C)(C)O)c(C(=O)O)n1Cc1ccc(-c2ccccc2-c2nn[nH]n2)cc1`, for which the growth with NCI-H23 lung was 103%; in the experiment with NCI-H226 lung, 103%; with NCI-H460 lung, 105%; in the experiment on HOP-92 NSCLC, 91.7%; in the experiment on A549/ATCC NSCLC it was 99%; in the experiment on 786-0 renal, 104%. In addition, the growth in the experiment with COLO 205 colon is 111%.
Take `COCCn1cc(-c2nc(-c3cccnc3)cs2)c2cc(F)ccc21`: the growth is 94% in the experiment with NCI-H23 lung; 91.5% in the experiment with NCI-H226 lung; 92.7% in the experiment with NCI-H460 lung; 70.6% with NCI-H522 lung; 90.1% with A549/ATCC NSCLC; 90.8% in the experiment with 786-0 renal. The growth in the experiment with COLO 205 colon is 104%.
Take `C[N+]1(CCCCC[N+]2(C)CCCC2)CCCC1`: the growth in the experiment on NCI-H23 lung is 105%; with NCI-H226 lung, 83.8%; in the experiment with NCI-H460 lung, 94.7%; in the experiment with HOP-92 NSCLC, 74.6%; with A549/ATCC NSCLC it was 76.2%; with 786-0 renal it was 118%. Besides, the growth in the experiment with COLO 205 colon is 122%.
With `Clc1nc2ccccc2cc1Cn1nnc(Cc2ccccc2)n1`, the growth is 45.6% in the experiment on NCI-H23 lung; 58.2% in the experiment with NCI-H226 lung; 74.3% in the experiment on NCI-H460 lung; 42.1% with NCI-H522 lung; 53.9% in the experiment with A549/ATCC NSCLC; 72.9% in the experiment on 786-0 renal. In addition, the growth in the experiment on COLO 205 colon is 82.7%.
For `CNC(=O)c1c(I)c(NC(C)=O)c(I)c(C(=O)O)c1I`, the growth is 97.5% in the experiment on NCI-H23 lung; 98.8% with NCI-H226 lung; 109% in the experiment on NCI-H460 lung; 92.7% in the experiment with HOP-92 NSCLC; 105% with A549/ATCC NSCLC; 127% in the experiment on 786-0 renal. Further, the growth with COLO 205 colon was 118%.
Consider `COc1ccc2nc3cc(Cl)ccc3c(Nc3cc(CN4CCCC4)c(O)c(CN4CCCC4)c3)c2n1`, for which the growth was -29.4% (active) in the experiment on NCI-H23 lung; -32.1% (active) in the experiment with NCI-H226 lung; 4.16% (active) in the experiment on NCI-H460 lung; -16.4% (active) in the experiment on HOP-92 NSCLC; 9.53% (active) in the experiment with A549/ATCC NSCLC; 0.406% (active) in the experiment on 786-0 renal. Further, in the experiment on COLO 205 colon, the growth was -48.5% (active).
As to `COc1ccccc1-n1c(-c2csc(NC(C)=O)n2)n[nH]c1=S`, the growth was 93.1% with NCI-H23 lung; 96.7% with NCI-H226 lung; 109% in the experiment on NCI-H460 lung; 96% in the experiment with HOP-92 NSCLC; 100% in the experiment on A549/ATCC NSCLC; 97.2% with 786-0 renal. In addition, the growth in the experiment with COLO 205 colon was 115%.
Regarding `CCc1cc(Cl)c(OC)c(C(=O)NCC2CCCN2CC)c1O` (centres undefined), the growth in the experiment on NCI-H23 lung is 85.5%; in the experiment on NCI-H226 lung it was 94.7%; in the experiment with NCI-H460 lung, 104%; in the experiment with HOP-92 NSCLC it was 65.8%; in the experiment with A549/ATCC NSCLC, 95.6%; in the experiment with 786-0 renal it was 97.8%. In addition, the growth in the experiment with COLO 205 colon was 103%.
As for `OCC1OC(n2ccc3c(NO)ncnc32)C(O)C1O` (centres undefined), the growth was -56.3% (active) in the experiment with NCI-H23 lung; -10.3% (active) with NCI-H226 lung; -27.7% (active) in the experiment with NCI-H460 lung; -16.3% (active) with HOP-92 NSCLC; -10.9% (active) in the experiment on A549/ATCC NSCLC; -7.13% (active) in the experiment with 786-0 renal. In addition, the growth in the experiment with COLO 205 colon is -91.1% (active).
Turning to `C=C(NC(=O)C(=C)NC(=O)c1csc(C2=NC3c4csc(n4)C4NC(=O)c5csc(n5)C(C(C)(O)C(C)O)NC(=O)C5CSC(=N5)C(=CC)NC(=O)C(C(C)O)NC(=O)c5csc(n5)C3(CC2)NC(=O)C(C)NC(=O)C(=C)NC(=O)C(C)NC(=O)C(C(C)CC)NC2C=Cc3c(C(C)O)cc(nc3C2O)C(=O)OC4C)n1)C(N)=O` (centres undefined), the growth in the experiment on NCI-H23 lung was 43.2%; in the experiment with NCI-H226 lung it was -59.6% (active); in the experiment on NCI-H460 lung it was 66.2%; in the experiment on HOP-92 NSCLC, 16.2%; in the experiment on A549/ATCC NSCLC, 72.2%; with 786-0 renal it was 8.49% (active). Also, the growth in the experiment with COLO 205 colon was -14.3% (active).
